Measurements from the supplement of paper PMC11732987, “Enantioselective OTUD7B fragment discovery through chemoproteomics screening and high-throughput optimisation” (Communications Chemistry, 2025).

How the values were obtained:
Assay in all cases: log2 ratio of Biotin-Ahx-Ub-VS probe labelling (fragment/DMSO); higher = less target engagement (more negative = stronger competition), active = hit call of the paper (q ≤ 0.05, log2 ratio ≤ -1)
Settings in all cases: compound concentration: 200 uM; treatment time: 3 h
USP34 = USP34 (UniProt Q70CQ2)
Sequence of USP34 (Q70CQ2 whole entry, the tested form may be a part): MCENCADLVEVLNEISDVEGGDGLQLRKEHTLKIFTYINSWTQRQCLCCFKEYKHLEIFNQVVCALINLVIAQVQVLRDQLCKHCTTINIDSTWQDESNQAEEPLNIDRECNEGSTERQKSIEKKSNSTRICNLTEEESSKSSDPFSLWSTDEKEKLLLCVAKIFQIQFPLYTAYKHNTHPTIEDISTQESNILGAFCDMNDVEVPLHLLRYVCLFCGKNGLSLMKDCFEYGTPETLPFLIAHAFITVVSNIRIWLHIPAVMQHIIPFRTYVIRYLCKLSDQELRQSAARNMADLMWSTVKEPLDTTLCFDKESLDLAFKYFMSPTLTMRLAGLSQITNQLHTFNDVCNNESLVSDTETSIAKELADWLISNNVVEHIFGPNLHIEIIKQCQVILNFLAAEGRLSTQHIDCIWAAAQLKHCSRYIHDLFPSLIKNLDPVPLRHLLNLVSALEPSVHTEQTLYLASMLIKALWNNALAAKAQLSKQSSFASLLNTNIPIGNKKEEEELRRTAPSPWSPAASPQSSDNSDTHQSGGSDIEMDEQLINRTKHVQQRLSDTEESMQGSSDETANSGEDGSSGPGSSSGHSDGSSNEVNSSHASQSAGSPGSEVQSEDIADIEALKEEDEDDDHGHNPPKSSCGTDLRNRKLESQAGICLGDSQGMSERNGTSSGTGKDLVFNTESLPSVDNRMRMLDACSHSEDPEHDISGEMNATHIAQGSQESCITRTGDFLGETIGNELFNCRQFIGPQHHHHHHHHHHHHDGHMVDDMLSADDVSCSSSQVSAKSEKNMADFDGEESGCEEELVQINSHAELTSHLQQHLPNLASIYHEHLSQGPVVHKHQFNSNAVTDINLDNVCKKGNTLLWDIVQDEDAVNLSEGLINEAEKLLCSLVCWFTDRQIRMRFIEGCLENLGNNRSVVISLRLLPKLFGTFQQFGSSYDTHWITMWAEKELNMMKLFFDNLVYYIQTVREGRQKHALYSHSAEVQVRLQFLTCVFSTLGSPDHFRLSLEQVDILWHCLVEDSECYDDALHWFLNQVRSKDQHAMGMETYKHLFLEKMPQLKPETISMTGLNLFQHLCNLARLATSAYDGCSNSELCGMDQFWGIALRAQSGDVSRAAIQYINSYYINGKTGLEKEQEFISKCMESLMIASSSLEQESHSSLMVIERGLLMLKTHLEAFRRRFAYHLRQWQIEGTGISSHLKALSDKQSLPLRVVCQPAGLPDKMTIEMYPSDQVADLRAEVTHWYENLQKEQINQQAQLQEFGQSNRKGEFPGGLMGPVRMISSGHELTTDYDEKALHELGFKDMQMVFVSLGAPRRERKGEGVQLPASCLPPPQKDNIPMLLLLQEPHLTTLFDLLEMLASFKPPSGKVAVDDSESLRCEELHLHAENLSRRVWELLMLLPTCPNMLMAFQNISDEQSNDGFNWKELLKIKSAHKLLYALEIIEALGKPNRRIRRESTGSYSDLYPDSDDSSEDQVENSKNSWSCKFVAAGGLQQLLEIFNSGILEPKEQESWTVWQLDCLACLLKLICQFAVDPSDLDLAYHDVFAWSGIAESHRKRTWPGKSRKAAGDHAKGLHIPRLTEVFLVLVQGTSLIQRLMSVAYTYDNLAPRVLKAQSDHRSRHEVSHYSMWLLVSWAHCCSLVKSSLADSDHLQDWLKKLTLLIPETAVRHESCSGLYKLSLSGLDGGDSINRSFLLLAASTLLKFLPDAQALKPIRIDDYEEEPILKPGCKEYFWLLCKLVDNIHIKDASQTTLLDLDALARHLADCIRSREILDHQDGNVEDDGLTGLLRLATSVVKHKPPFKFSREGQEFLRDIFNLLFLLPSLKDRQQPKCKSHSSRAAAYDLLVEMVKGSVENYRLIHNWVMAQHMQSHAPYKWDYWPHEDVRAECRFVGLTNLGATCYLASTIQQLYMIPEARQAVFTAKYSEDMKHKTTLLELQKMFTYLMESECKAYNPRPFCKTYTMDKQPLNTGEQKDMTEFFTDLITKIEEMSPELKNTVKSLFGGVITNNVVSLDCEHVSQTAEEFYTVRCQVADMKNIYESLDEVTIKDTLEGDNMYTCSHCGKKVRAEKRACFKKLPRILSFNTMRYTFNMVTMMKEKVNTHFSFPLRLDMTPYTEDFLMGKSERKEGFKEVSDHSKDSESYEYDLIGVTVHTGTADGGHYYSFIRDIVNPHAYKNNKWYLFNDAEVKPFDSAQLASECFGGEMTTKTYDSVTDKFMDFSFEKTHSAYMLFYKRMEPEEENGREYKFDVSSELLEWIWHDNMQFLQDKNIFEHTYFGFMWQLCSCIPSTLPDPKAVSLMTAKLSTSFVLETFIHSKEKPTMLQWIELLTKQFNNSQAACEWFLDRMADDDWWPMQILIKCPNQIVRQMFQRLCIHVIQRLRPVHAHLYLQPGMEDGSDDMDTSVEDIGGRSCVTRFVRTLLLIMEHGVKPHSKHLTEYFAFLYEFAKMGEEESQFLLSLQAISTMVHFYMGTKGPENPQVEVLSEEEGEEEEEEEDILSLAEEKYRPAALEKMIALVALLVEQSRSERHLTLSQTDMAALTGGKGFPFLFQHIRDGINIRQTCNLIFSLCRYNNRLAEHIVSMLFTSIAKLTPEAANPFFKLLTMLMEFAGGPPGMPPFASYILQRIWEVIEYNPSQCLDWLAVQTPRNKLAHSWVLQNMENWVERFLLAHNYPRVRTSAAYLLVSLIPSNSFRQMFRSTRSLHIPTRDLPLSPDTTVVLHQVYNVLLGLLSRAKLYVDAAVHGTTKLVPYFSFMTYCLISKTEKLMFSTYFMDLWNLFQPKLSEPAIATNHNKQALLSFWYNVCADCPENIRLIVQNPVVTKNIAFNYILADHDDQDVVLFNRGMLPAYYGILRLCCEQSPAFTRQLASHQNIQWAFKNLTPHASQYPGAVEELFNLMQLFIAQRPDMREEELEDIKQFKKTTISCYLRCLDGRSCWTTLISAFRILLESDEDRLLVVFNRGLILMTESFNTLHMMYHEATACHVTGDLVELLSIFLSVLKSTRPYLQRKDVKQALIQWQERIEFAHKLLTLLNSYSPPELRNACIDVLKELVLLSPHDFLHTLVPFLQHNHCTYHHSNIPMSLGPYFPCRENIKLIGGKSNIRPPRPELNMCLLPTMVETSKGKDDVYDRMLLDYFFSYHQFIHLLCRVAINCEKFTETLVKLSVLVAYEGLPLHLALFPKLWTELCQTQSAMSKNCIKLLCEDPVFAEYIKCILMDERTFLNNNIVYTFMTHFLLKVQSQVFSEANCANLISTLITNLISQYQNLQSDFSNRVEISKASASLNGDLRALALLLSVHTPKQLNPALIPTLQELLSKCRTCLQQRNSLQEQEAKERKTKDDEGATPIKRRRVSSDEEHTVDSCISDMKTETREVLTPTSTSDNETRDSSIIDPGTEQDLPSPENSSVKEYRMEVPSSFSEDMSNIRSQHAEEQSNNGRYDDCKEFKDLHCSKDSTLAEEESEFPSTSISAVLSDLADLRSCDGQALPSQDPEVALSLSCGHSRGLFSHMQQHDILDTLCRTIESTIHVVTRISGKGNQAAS
Method in brief: (§1)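 Global-median-normalised Spectronaut label-free quantities were compared by unpaired t-test, and values are average log2 ratios of fragment over vehicle. Only proteins with ≥2 unique peptides were used. HEK293T lysate (495 µg per sample) was treated in triplicate with fragment at 200 µM or vehicle for 3 h and then with Biotin-Ahx-Ub-VS at 0.5 µM final for 1 h. Labelled DUBs were then NeutrAvidin-enriched, digested with LysC and trypsin, and run by diaPASEF LC-MS/MS.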

USP36 = biological target: T1, USP36 (UniProt Q9P275)
T1 sequence (whole entry): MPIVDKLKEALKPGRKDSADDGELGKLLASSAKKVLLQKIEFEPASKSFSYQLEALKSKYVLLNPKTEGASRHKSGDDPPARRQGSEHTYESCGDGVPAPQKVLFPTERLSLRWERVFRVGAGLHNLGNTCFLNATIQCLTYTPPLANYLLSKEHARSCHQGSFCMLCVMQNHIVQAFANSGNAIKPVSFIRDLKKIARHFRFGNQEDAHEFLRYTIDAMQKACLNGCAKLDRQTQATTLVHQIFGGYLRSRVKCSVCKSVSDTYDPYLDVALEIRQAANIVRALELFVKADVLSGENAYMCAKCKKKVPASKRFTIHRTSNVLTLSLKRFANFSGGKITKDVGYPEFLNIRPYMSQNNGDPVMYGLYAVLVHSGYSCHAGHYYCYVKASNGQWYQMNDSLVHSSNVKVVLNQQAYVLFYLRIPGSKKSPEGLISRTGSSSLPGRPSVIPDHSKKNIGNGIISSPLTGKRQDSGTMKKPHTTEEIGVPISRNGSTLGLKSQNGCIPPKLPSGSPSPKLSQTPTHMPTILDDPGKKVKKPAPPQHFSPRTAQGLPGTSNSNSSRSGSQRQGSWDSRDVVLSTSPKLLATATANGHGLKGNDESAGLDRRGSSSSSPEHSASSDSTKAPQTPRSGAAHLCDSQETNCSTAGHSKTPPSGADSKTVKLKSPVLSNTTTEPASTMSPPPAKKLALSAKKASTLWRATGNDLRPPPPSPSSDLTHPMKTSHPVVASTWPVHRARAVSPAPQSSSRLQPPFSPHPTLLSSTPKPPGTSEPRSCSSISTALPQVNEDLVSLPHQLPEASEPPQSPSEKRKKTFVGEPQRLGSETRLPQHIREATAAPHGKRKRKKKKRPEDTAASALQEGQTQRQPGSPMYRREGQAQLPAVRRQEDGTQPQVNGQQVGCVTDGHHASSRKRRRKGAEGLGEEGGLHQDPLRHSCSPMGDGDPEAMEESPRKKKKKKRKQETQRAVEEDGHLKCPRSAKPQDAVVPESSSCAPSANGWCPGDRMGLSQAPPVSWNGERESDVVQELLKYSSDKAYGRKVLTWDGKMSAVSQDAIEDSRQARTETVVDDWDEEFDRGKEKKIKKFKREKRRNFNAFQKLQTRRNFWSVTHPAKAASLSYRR
Method in brief: as §1

USP38 = biological target: T2, USP38 (UniProt Q8NB14)
T2 sequence (whole entry): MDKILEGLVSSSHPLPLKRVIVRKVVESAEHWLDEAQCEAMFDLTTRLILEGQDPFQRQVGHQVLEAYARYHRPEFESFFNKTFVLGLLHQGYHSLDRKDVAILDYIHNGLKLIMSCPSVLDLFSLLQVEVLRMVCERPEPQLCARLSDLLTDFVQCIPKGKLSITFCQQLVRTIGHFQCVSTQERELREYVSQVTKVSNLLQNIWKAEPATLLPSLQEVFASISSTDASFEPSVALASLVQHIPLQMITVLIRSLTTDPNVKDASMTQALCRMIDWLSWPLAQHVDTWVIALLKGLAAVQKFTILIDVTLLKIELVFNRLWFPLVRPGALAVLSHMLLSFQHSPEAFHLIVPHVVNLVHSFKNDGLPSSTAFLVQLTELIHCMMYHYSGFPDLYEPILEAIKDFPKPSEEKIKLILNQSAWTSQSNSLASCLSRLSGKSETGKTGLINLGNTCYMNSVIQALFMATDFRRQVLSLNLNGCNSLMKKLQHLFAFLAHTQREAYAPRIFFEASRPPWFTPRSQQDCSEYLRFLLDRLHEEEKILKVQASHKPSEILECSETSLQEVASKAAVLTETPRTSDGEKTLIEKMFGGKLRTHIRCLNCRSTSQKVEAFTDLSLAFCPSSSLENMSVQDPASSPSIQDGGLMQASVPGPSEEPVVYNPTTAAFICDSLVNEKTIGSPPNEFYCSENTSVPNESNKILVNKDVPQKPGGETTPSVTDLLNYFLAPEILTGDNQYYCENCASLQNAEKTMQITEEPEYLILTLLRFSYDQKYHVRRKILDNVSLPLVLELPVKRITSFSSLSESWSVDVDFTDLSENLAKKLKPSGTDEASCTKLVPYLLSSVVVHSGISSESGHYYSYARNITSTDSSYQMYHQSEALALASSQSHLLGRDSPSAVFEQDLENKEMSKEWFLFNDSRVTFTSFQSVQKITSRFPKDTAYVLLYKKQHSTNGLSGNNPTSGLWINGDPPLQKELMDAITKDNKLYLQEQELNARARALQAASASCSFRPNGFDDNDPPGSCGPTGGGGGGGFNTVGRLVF
Method in brief: as §1

USP39 = biological target: T3, USP39 (UniProt Q53GS9)
T3 sequence (whole entry): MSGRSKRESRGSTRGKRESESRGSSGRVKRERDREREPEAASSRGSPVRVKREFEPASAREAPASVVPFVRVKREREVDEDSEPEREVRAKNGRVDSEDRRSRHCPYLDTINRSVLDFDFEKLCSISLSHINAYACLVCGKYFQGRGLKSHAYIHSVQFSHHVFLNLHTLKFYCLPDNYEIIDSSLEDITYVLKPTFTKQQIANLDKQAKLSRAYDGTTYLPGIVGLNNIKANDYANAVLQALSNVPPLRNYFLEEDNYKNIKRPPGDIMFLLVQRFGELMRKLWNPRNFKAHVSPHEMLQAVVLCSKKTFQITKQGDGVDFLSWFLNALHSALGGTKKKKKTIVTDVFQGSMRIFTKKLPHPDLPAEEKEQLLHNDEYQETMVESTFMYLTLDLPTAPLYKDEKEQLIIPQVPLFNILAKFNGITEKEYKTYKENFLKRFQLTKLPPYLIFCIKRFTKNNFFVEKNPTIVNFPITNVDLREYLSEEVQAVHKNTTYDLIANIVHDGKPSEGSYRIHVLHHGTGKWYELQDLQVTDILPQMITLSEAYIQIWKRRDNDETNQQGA
Method in brief: as §1

USP4 = biological target: T4, USP4 (UniProt Q13107)
T4 sequence (whole entry): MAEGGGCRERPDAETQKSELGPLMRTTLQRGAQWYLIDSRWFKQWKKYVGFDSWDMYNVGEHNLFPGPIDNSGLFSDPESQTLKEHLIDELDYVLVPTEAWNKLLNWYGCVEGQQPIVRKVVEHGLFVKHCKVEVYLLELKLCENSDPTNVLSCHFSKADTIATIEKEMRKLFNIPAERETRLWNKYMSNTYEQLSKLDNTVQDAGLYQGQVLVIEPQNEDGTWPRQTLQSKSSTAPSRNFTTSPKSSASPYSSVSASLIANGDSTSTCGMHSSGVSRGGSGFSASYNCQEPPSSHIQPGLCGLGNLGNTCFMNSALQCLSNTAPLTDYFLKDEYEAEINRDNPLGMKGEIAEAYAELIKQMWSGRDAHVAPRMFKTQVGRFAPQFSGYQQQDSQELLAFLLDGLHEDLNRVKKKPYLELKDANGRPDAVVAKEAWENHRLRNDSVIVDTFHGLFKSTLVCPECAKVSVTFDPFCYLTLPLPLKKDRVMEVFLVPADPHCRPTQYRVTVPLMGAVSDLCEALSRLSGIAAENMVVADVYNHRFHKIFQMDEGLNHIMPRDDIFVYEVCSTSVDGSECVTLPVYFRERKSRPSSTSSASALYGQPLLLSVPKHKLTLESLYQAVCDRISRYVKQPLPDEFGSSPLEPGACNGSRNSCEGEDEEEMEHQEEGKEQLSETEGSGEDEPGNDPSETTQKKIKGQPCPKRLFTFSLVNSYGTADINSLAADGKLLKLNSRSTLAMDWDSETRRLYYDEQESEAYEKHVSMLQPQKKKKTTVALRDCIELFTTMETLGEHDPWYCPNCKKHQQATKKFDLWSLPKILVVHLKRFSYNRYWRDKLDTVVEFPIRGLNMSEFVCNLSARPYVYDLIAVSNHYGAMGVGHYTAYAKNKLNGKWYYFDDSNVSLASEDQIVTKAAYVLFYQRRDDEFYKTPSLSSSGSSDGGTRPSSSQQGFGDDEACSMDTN
Method in brief: as §1

Measured: log2 ratio of Biotin-Ahx-Ub-VS probe labelling

COc1cccc(CN(C)C(=O)CCl)c1
inactive: USP34 0.0183 | USP36 -0.187 | USP38 0.0437 | USP39 0.0189 | USP4 -0.4
